Ecoli rRNA inh: reduced GFP signal of wild-type E. coli, primary screen, bacterial rRNA inhibitor project, GFP/RFP fluorescence, OD600, single point; E. coli WT GFP vs humanized-ribosome RFP mutants, 24 h; hits give low values; DMSO median 0, no signal -100; GFP signal change (wild-type ribosome), % (concentration not given with the values); 350,000 compounds, 1.6% hits; AID 720706, 2013;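 active means significant combined selectivity score with lowered wild-type GFP, culture density cut under 30%, mutant RFP and density less affected; inactive means any of these conditions unmet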
ERAP1 inh: human ERAP1 aminopeptidase inhibitors, primary screen, biochemical, single point, plate reader; Endoplasmic reticulum aminopeptidase 1 (Homo sapiens), Q9NZ08; recombinant ERAP1, Leu-AMC fluorescence, 60 min; inhibition, % at 10.7 µM; 340,000 compounds, 0.15% hits; AID 652197, 2013;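 active means mean replicate inhibition of at least 30%, or all replicates individually reaching that 30% level; inactive means mean below 30% and not every replicate reaching it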;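 further: 0% = neutral control wells and 100% = L-leucinethiol positive control wells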
Target sequence (Q9NZ08 whole entry, looked up): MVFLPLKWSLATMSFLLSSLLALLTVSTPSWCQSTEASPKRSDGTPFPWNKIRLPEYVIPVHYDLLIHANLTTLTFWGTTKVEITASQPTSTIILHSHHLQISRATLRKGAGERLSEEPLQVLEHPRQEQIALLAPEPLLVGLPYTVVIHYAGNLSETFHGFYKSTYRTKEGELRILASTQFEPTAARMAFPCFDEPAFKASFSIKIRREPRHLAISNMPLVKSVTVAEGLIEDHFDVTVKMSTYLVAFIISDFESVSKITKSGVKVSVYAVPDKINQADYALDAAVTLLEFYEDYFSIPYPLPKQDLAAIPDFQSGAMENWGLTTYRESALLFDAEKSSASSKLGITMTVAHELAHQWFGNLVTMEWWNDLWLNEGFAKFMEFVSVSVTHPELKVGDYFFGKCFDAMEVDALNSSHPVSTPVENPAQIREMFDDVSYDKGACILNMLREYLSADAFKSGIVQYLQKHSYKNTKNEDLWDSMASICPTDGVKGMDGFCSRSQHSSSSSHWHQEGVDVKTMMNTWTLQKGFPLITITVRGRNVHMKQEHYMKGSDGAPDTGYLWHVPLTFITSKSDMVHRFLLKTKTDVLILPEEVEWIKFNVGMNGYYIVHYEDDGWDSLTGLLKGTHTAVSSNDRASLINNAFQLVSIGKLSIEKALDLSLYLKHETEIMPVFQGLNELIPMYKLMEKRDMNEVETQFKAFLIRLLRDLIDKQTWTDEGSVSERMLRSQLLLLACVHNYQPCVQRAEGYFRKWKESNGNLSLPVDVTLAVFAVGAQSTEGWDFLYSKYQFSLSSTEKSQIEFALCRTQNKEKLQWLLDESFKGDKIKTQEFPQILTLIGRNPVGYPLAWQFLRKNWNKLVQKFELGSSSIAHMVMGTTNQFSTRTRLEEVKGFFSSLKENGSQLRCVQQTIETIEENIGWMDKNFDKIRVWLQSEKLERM
PGC1a acetyl inh: inhibitors of PGC1a acetylation signal, primary screen, cell-based, U2OS, AlphaScreen, inhibitor mode; AlphaScreen anti-acetyl-lysine; with virally co-expressed GCN5 acetyltransferase; inhibition, % at 15.6 µM; 350,000 compounds, 0.17% hits; AID 651687, 2012;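 active means every replicate shows inhibition of at least 40%; inconclusive means mean inhibition at least 40% but some replicate below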;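 further: 0% = neutral control wells and 100% = positive control wells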
CaV13 ICDI inh: Disruptors of the CACNA1D IQ motif to Ca2+-dependent inactivation inhibitor domain association, primary screening, Förster resonance energy transfer in intact living …. 340,000 compounds, 0.098% hits. AID 743397. HEK cells, CFP/YFP FRET ICDI-IQ, plate reader, 10 min; percent FRET-ratio fall versus neutral wells. inhibition, % at 12.3 µM;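 active means mean replicate inhibition of at least 30% and at least 1% of replicates passing that level; inconclusive means only one of the two criteria is met; inactive means neither criterion is met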;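 further: 0% = median of the neutral control wells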
INS-1E GSIS act: GLuc luminescence reporter in INS-1E cells, primary screen for activators of glucose-dependent secretion of insulin; INS-1E GLuc reporter insulin secretion, 2-3 h; activation, % at 16.6 µM; 370,000 compounds, 0.61% hits; AID 743287, 2014;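 active means lowest replicate activation of at least 40%, so every replicate reaches that level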;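 further: 0% = median of neutral control wells and 100% = median of IBMX positive control wells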
DENV2 CPE: inhibitors of DENV2 cytopathic effect, primary screen, cell-based, plate reader, single concentration. DENV2-infected cells, cytopathic effect rescue. CPE inhibition, % at 9.99 µM. 350,000 compounds, 1.7% hits. AID 651640, 2012; in the data active means CPE inhibition above about 20%, passing the limit was not always enough; inconclusive means no clear call, values can overlap the other calls; tested in BHK-21 cells;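 further: 0% = median of neutral control wells and 100% = median of positive control wells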
* = called active by the depositor; u = inconclusive; x = no result given; ! = not confirmed by another sample. The list is not random: actives were taken first. Their share in the collection is about 3.2%.

SMILES | Ecoli rRNA inh | ERAP1 inh | PGC1a acetyl inh | CaV13 ICDI inh | INS-1E GSIS act | DENV2 CPE
CCSc1ccc(-c2nn(-c3ccccc3)cc2/C=C(/C#N)C(=O)NCCCOC)cc1 | x | x | x | -3 | 64* | x
COc1ccc(N(CC(=O)N2CCC(Cc3ccccc3)CC2)S(C)(=O)=O)cc1 | -21* | -5 | 1 | -5 | -20 | 5
CCN(CC(=O)NC(=O)NCc1ccccc1)Cc1ccccc1 | -23* | 3 | -4 | x | 6 | 1
CCOC(=O)CSc1nc(C)c2cc(C)c(C)cc2n1 | x | 3 | x | -9 | x | 9
C[C@@H]1CN([C@H](C)CO)C(=O)c2cc(N(C)C)ccc2O[C@@H](C)CCCCO[C@H]1CN(C)Cc1ccc(C(=O)Nc2ccccc2N)cc1 | 4 | x | x | x | 7 | x
N#C[C@@H]1[C@@H](c2ccc(C#Cc3ccccc3F)cc2)[C@H](CO)N1C(=O)C1CCCCC1 | 1 | 6 | -11 | x | 24 | 3
C[C@@H]1CN([C@H](C)CO)C(=O)c2cc(NC(=O)Nc3cccc4ccccc34)ccc2O[C@@H](C)CCCCO[C@@H]1CN(C)Cc1ccc2c(c1)OCO2 | -1 | x | -15 | x | -3 | -20
Cn1c(=O)n(Cc2ccc(Br)cc2)c2ccccc21 | -48* | 7 | x | -7 | -10 | -5
C[C@H]1CCCCO[C@H](CN(C)C(=O)Nc2ccc3c(c2)OCO3)[C@@H](C)CN([C@@H](C)CO)C(=O)c2cc(NS(=O)(=O)c3ccccc3)ccc2O1 | 0 | 3 | 8 | x | -18 | u
COC(=O)C1=C(C)N(Cc2cccc(C(F)(F)F)c2)C(=NCc2ccc3c(c2)OCO3)NC1CCc1ccccc1 (stereo not given) | -42 | 1 | x | -4 | 114* | u
COc1cccc(NC(=O)CCN2C(=O)C3CC=CCC3C2=O)c1 (stereo not given) | 2 | -2 | 4 | -5 | -1 | 29*
Cc1noc(C)c1S(=O)(=O)Nc1ccc2c(c1)C(=O)N([C@H](C)CO)C[C@@H](C)[C@H](CN(C)Cc1ccc3c(c1)OCO3)OCCCC[C@@H](C)O2 | -2 | 2 | -10 | x | -8 | -3
CO[C@H]1CN(C)C(=O)c2cc(NC(=O)c3ccc4c(c3)OCO4)ccc2OC[C@@H](C)N(CC2CC2)C[C@@H]1C | 1 | 0 | 1 | x | -10 | -1
C[C@H](CO)N1C[C@H](C)[C@@H](CN(C)C(=O)CCN2CCCCC2)Oc2ncc(C#CCN(C)C)cc2C1=O | 1 | 1 | 2 | x | 5 | 11
CC(=O)Nc1cccc(-c2ccnc3c2CC(C(=O)NCc2cccc(Cl)c2)O3)c1 (stereo not given) | -4 | -3 | x | 45* | -17 | -5
Cc1ccccc1-c1cc(C(=O)O)nn1CC1CC(c2cccc([N+](=O)[O-])c2)=NO1 (stereo not given) | -8 | x | x | -11 | 16 | 126*
CC1CCCN(c2nc(N(C)c3ccccc3)nc(N)c2[N+](=O)[O-])C1 (stereo not given) | -17* | 5 | x | -5 | -19 | -5
C[C@@H]1CCCCO[C@@H](CN(C)C(=O)CCCN(C)C)[C@@H](C)CN([C@H](C)CO)C(=O)c2cc(NC(=O)c3ccccc3)ccc2O1 | 1 | -1 | 14 | x | 14 | u
CC(C)CC#Cc1ccc([C@@H]2[C@H](CO)N3CCCCN(S(=O)(=O)Cc4ccccc4)C[C@@H]23)cc1 | -48 | 0 | -61 | x | -23 | 23*
C[C@@H]1CN([C@@H](C)CO)C(=O)c2cc(C#Cc3cccc(F)c3)cnc2O[C@H]1CN(C)C(=O)C1CCCCC1 | 1 | 2 | -1 | -6 | -21 | 22*!
C[C@@H]1CN([C@@H](C)CO)S(=O)(=O)c2ccc(Br)cc2O[C@@H]1CN(C)Cc1ccc2c(c1)OCO2 | -34*! | -2 | -2 | -5 | -37 | 1
CCN1CCN(CC(=O)N2N=C(c3cccs3)CC2c2ccc(OC)c(OC)c2)C(=O)C1=O (stereo not given) | 0 | 2 | 9 | 1 | -6 | 10
CCOC(=O)C1CCCN(C(=O)c2ccc3nc(-c4cccc(OC)c4)oc3c2)C1 (stereo not given) | -35* | 2 | -2 | -8 | -7 | 5
Cc1ccccc1-c1cnc(C(O)c2ccc(F)cc2C)[nH]1 (stereo not given) | -1 | -13 | 1 | -9 | 10 | 5
COc1ccc(S(=O)(=O)N(C)C[C@H]2Oc3c(NC(=O)Nc4cccc5ccccc45)cccc3C(=O)N([C@@H](C)CO)C[C@@H]2C)cc1 | 4 | 0 | -7 | x | 7 | -7
SMILES | Ecoli rRNA inh | ERAP1 inh | PGC1a acetyl inh | CaV13 ICDI inh | INS-1E GSIS act | DENV2 CPE
CC(C)c1cn(CC[C@@H]2CC[C@@H](NC(=O)C3CCCC3)[C@@H](CO)O2)nn1 | 3 | 1 | -10 | x | 10 | -5
C[C@H]1CN([C@@H](C)CO)C(=O)c2cccc(NC(=O)C3CC3)c2O[C@@H]1CN(C)C | 4 | -1 | 8 | x | -4 | 23*
Cc1ccccc1S(=O)(=O)N1CC(=O)N2[C@@H](CO)[C@H](c3ccc(C#CCC4CCCC4)cc3)[C@@H]2C1 | 2 | 2 | -3 | x | 43* | -1
Cc1ccc(S(=O)(=O)Nc2c(C)cc([N+](=O)[O-])cc2C)cc1 | -22* | 1 | x | -6 | -11 | -7
COCC(=O)Nc1ccc2c(c1)OC[C@@H](C)NC[C@H](C)[C@H](OC)CN(C)C2=O | 0 | 1 | x | x | 4 | 30*
O=C1c2cccnc2-c2ncccc21 | x | x | 4 | -5 | x | x
C[C@@H]1CN([C@H](C)CO)C(=O)c2cc(NC(=O)Nc3ccc(F)cc3)ccc2O[C@H]1CN(C)C | 4 | 1 | 1 | x | 16 | 16
COc1ccccc1C(=O)Nc1ccc2c(c1)C(=O)N(C)C[C@@H](OC)[C@@H](C)CN[C@H](C)CO2 | -3 | -2 | -12 | x | 2 | 17
C/C=C(\C)C(=O)Nc1cccc(C2=NOC3(C2)C[C@@H](C(N)=O)N(C(=O)/C(C)=C/C)C3)c1 (stereo not given in full) | -3 | -2 | -10 | -2 | 7 | 30*
CCn1c(SCC(=O)Nc2ccc3c(c2)oc2ccccc23)nnc1-c1ccc(N)cc1 | x | x | 14 | -5 | 73* | x
COCC(=O)N1[C@@H](CO)[C@@H](c2ccccc2)C12CN(C(=O)c1cccc(F)c1)C2 | 2 | -3 | 10 | x | 3 | 29*
CNC[C@@H]1Oc2ccc(NS(=O)(=O)c3ccc(OC)cc3)cc2CC(=O)N([C@@H](C)CO)C[C@H]1C | 6 | 8 | -9 | x | -3 | -5
COc1ccc2c3c(n(C)c2c1)[C@H](CO)N(CC1CCCC1)CC31CN(C(=O)Nc2ccccc2)C1 | -5 | 0 | -47 | x | -17 | 5
CCCN1C[C@H](C)[C@@H](OC)CN(C)C(=O)c2ccc(NS(C)(=O)=O)cc2OC[C@H]1C | 0 | 1 | x | x | 14 | 27*
